The structures appear in SMILES notation.

In this experiment the target is AMP-activated protein kinase, AMPK (Homo sapiens) (UniProt P54646+O43741+P54619+Q9UGJ0+Q9Y478+Q13131+Q9UGI9). Description: AMP-dependent Kinase enzyme assay. An in vitro enzyme assay that detects ADP turnover that is directly proportional to AMPK activity. This uses naive AMPK that is activated during the assay with MK-8722. It is filed as functional. Details: scale not given: direction of the effect not stated beside the values. As to conditions: 30 µM.
On to `Cc1c(C(=O)NCCCS(C)(=O)=O)cccc1-c1ccccn1`, for which the Percent Effect came to 10.6%.
As to `COc1cc(C(=O)O)cc(I)c1OCC(=O)NCCc1ccccc1`, the Percent Effect was 11.9%.
As for `CN1CC2(CCN(C(=O)c3ccc(=O)n(C)c3)CC2)CC1=O`, the Percent Effect is -1.98%.
To `Cc1occc1C(=O)Nc1cccc(C(=O)OCC2CCCN2)c1` (stereo not given) belongs -5.07%; to `Cc1ccc(-n2cc(CN3CCOCC(CN(C)C)C3)cn2)cc1C` (stereo not given), 8.42%.
Regarding `COc1ccc(CCN(C)C(=O)c2cc(C(C)=O)c[nH]2)cc1OC`, the Percent Effect is -3.69%.
Next, `Cn1cnc(S(=O)(=O)N2CCCC2c2ccnc3nccn23)c1` (stereo not given): 0.76%; `CCN(C)C(=O)c1cccc(S(=O)(=O)NCCc2nc(C)cc(=O)[nH]2)c1`: -5.87%.
For `OCCCNc1cccc(COC2CCCCC2)c1`, the Percent Effect was -15.3%.
For `CC1CCN(CCNC(=O)c2sccc2C2CC2)CC1`, the Percent Effect is 5.67%.
`CCN(CC)c1ncccc1CNCc1ccc(-c2ccn[nH]2)s1`: the Percent Effect was determined as 1.23%.
Next, `O=C(CNc1ccc(OC2CCOC2)cc1)NCc1ccc(F)cc1` (stereo not given): 18.1%; `Cc1nn(C)cc1C(=O)N1CCCn2nc(CN3CC[C@H](F)C3)cc2C1`: 2.32%.
Next, `CC(=O)N1CCC(c2ncc(C(=O)Nc3ccccc3)c(C)n2)CC1`: 25%; `O=C(CCc1ccsc1)NCC1CCN(C2CC2)C1` (stereo not given): -5.43%.
To `CCc1nn(C)c(Cl)c1CN1CCCC2(CC1)CN(C)C(=O)O2` (stereo not given) belongs -9.39%; to `COc1cccc(NC(=O)NCC2CCCN(C3CCOCC3)C2)c1` (stereo not given), 6.25%.
Turning to `COc1ccc(NCCC(=O)NCc2cccnc2N(C)C)cc1`, the Percent Effect was found to be 22.9%.
To `Cc1nsc(C(=O)NCCc2ccccc2)n1` belongs 3.51%.
Next, `CN(CCc1ccccc1)c1cnn(CC2COCCO2)c(=O)c1` (stereo not given): 8.71%; `CN1C[C@@H]2CC[C@H](CC1=O)N2C(=O)c1cc2ccccc2[nH]c1=O`: 5.77%.
Turning to `Cc1ccc(CNC(=O)c2ccc(=O)n(C)n2)c(OCC2CC2)c1`, the Percent Effect was 14.4%.
To `O=C(NCc1nncn1C1CC1)c1ccccc1OCC1CC1` belongs 1.41%; to `Cc1ccccc1[C@@H]1CN(CCCS(=O)(=O)N(C)C)C[C@H]1C(=O)O`, -1.92%.
Next, `Cc1ncsc1C(=O)N1CCCC1c1c(C)nn(C)c1C` (stereo not given): 1.43%; `CCCOc1ccc2c(c1)OCC(CNC1CCc3ncnn3C1)=C2` (stereo not given): 10.2%.
Next, `COc1ccc(-c2cccc3c2OC(CN)C3)cc1F` (stereo not given): 0.444%.
In the case of `Cc1sc(Oc2ccccc2Cl)nc1C(=O)O`, the Percent Effect was found to be 10.7%.
On to `FC(F)(F)c1cccc(OC2CCN(Cc3ncc[nH]3)CC2)c1`, for which the Percent Effect amounted to 7.66%.
For `CCNc1cc2c(nn1)CCN(C(=O)c1ccc(-n3cccn3)nc1)C2`, the Percent Effect was -5.94%.
Take `Cc1c(NC(=O)NCCO)cccc1OC1CCCC1`: the Percent Effect is -2.68%.
To `CN(C)c1nc2c(c(=O)[nH]1)Cc1ccccc1OC2` belongs 2.09%; to `c1ccc(C2Cn3ccnc3CN2Cc2ncc[nH]2)cc1` (stereo not given), 11.3%; to `Cc1csc(C(C)(C)NCC(=O)N(C)Cc2ccc(C)o2)n1`, -7.36%.
To `NC(=O)C1CCN(CCCNC(=O)Nc2nccs2)CC1` belongs 5.68%; to `O=C(NC1CCCC1)N1C[C@H]2CN(c3ccncc3)C[C@@]2(C(=O)O)C1`, 9.08%; to `Cc1cc(C)n(C2CN(CCC(=O)NCCc3ccccc3)C2)n1`, 2.98%.
To `CCC[C@@H]1CN(Cc2cnc(-c3cccs3)nc2)C[C@H]1C(=O)O` belongs -8.24%; to `O=C(CC1CCc2ccccc21)NC1(C(=O)O)CCCC1` (stereo not given), -6.64%.
For the compound `COC(=O)c1ccc2c(c1)CCCN2S(=O)(=O)c1cn(C)c(C)n1`, the Percent Effect was -5.88%.

For the origin of these results see ChEMBL document CHEMBL3988442, “University of Dundee, Small-Polar-MMV Screening Library” (2021).
